# The other results are listed elsewhere or left out. Inconclusive results are not listed. Active and inactive are the calls of the source. The call rests on the fitted dose curve; in most records, active means well fitted curve in the direction sought with a large enough effect; inconclusive means small, poorly fitted or top-dose-only effect, or another doubt; inactive means no such curve, though single readings can be large or run the other way.
# Biological target: Glutathione reductase, mitochondrial (Homo sapiens) (UniProt P00390)
# Sequence (P00390 whole entry, looked up): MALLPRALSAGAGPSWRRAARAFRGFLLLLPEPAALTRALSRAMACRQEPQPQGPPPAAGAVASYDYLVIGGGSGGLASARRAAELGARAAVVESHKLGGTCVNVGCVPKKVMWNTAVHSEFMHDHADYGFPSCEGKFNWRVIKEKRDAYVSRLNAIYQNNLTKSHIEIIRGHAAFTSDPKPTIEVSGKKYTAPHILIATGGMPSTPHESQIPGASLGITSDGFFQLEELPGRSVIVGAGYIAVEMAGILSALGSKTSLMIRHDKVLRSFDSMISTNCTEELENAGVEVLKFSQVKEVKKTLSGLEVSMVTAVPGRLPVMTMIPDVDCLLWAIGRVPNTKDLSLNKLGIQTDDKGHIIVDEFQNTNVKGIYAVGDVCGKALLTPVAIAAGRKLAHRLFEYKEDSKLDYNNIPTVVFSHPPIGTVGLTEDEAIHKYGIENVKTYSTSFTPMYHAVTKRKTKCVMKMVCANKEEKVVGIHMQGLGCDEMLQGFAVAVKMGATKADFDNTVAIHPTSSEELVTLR
# Assay: qHTS Assay for Inhibitors of Mammalian Selenoprotein Thioredoxin Reductase 1 (TrxR1): Counterassay in Glutathione Reductase (GR)
# Source text: The selenoprotein thioredoxin reductase (TrxR; EC 1.8.1.9) is a FAD containing homodimeric pyridine nucleotide-disulfide oxidoreductase with many cellular roles. Together with NADPH and its prime substrate thioredoxin (Trx), the enzyme forms the core of the Trx system. The mammalian Trx system exerts a wide spectrum of functions including redox regulation, antioxidant defense, regulation of transcription factors as well as support of cell growth and replication. Many of these functions involve the reduction of Trx, which may subsequently reduce a number of different substrates including ribonucleotide reductase, peroxiredoxins or NFkB. Mammalian TrxR itself also has a broad substrate specificity, reducing both protein and non-protein substrates, including low molecular weight compounds such as dehydroascorbate, lipoic acid, ubiquinone, and juglone. […]
# Three microliters of reagents (100 microM NADPH and 60 nM hGR or 100 microM NADPH as no-enzyme control) was dispensed into 1,536-well black clear-bottomed plates (Buffer: 0.1 M potassium phosphate, pH 7.4/10 mM EDTA, 0.01 % Tween-20). […] The plate was transferred to a ViewLux high-throughput CCD imager (Perkin-Elmer, Wellesley, MA) where kinetic measurements (one read per 5 min for 6 reads, total time 25 min) of the TNB absorbance was acquired using a 405 excitation filter.
smiles,measurement,value
COc1ccc(-c2nc(CS(=O)CC(=O)N3CCC4(CC3)OCCO4)c(C)o2)cc1 (stereo unspecified),outcome,inactive
